# Bioassay records from PubChem.
# A selection: hits, their analogues and other compounds. The true share with any hit is near 2.2%.
# GRK2 aptamer HTS – human GRK2 inhibition via aptamer displacement; P25098; AID 488847; 330,000 tested, 0.59% active; bead flow cytometry, FAM-aptamer displacement from GRK2; inhibition of aptamer binding, % at 10 µM;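 active = inhibition of aptamer binding above 40%, roughly 3 SD of noise, on plates passing a quality check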;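 note: median bead fluorescence of bound FAM aptamer so fluorescent compounds give negative values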
# ANO1 block – inhibitors of mouse TMEM16A calcium-activated chloride channel; Q8BHY3; HEK293 TMEM16A/YFP iodide influx fluorescence, ionomycin; normalized B-score (activity score, 25-100; higher = stronger inhibition) at 10 µM; 310,000 tested, 1.2% active;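 active = ratio plate-corrected score three or more library SD toward inhibition, starting fluorescence score within five deviations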;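 note: score derived from kinetic fluorescence span divided by baseline fluorescence per well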
# TMEM16A act – mouse TMEM16A channel activation, primary screen | B-score at 10 µM | HEK293 TMEM16A/YFP-H148Q/I152L, iodide quench fluorescence; hits give low values | 340,000 tested, 0.3% active;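 active = fluorescence-ratio B-score plate-corrected deviation score at least 3 library SD below zero, with starting fluorescence score within 5 deviations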;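 note: channel opened by trigger with iodide after compound preincubation; score built on the fluorescence ratio of max minus min over baseline; more negative score means more quench and so TMEM16A activation or potentiation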
# TLR4 MyD88 comp – inhibitors of human TLR4-MyD88 binding. inhibition, % at 8.4 µM. HeLa CL3-4 TLR4/MyD88 BLA complementation, FRET ratio. 200,000 tested, 0.18% active; in the data active = inhibition above about 25%;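 note: 0% = vehicle and 100% = reference inhibitor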
# TLR9-MyD88 inh – inhibitors of human TLR9-MyD88 binding; Q9NR96+Q99836; CHO BLA complementation TLR9-MyD88, CCF4 FRET ratio; inhibition, % at 4.98 µM; 340,000 tested, 0.21% active; AID 504734;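 active = inhibition above the mean over all tested compounds plus 3 SD, cut at about 21% in these data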;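 note: 0% = DMSO only wells and 100% = clavulanate BLA inhibitor control wells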
# NOD2-RIPK2 inh – blocks binding of human NOD2 to RIPK2 | inhibition, % at 4.98 µM | 360,000 tested, 0.38% active | O43353 | CHO BLA complementation NOD2-RIPK2, CCF4 ratio; in the data active = inhibition above about 21%;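 note: 0% = vehicle only and 100% = reference blocker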
# * marks the source's active call; other numbers are inactive results; i = inactive; x = not tested or not shown.
SMILES,GRK2 aptamer HTS,ANO1 block,TMEM16A act,TLR4 MyD88 comp,TLR9-MyD88 inh,NOD2-RIPK2 inh
COc1cc(/C=C2\C(=N)N3N=C(S(C)(=O)=O)SC3=NC2=O)ccc1OCCOc1ccccc1C,2,100*,i,x,-72,1
O=C(OCCCCN1C(=O)c2ccccc2C1=O)c1ccc(S(=O)(=O)N2CCCC2)cc1,0,25*,i,1,0,7
CC(=O)c1cc2cccc(OC3(C)CCN(Cc4ccc(-c5ccccn5)cc4)C3)c2o1 (stereo unspecified),x,x,x,x,x,-6
COC(=O)C(c1ccccc1)C(C(=O)OC)c1ccccc1 (stereo unspecified),0,i,i,x,-12,4
CCOC(=O)CC(NS(=O)(=O)c1ccc(NC(C)=O)cc1)c1ccc(OCC)cc1 (stereo unspecified),0,25*,i,9,-6,-6
CCCCCCCCN1C(=O)[C@H](CC(=O)N2CCN(C(=O)c3ccco3)CC2)C[C@@]2(C(=O)OC)CC(C)(C)CC=C12,x,x,x,x,x,1
O=c1cc(-c2ccccc2Cl)oc2c(NS(=O)(=O)c3cc(Cl)cc(Cl)c3O)ccc(O)c12,2,100*,i,2,-6,6
Cc1cc(=O)c(C(=O)Nc2cccc(N3CCCC3=O)c2)nn1-c1ccccc1F,1,x,-46*,x,0,-9
NS(=O)(=O)c1ccc(CCNC(=O)CNC(=O)COc2ccccc2)cc1,0,i,-4.7*,x,2,-4
CCCc1ccc(Oc2coc3cc(OCC(=O)Nc4ccccc4C)ccc3c2=O)cc1,1,i,-5.2*,4,-4,1
C[C@H]1CN([C@@H](C)CO)C(=O)CCCn2nncc2CO[C@H]1CN(C)C(=O)Nc1cccc(Oc2ccccn2)c1,x,x,x,x,-5,-1
O=c1[nH][nH]c2c1[C@H](C1CCCC1)O[C@H](CCc1ccccc1)C2,x,x,x,x,x,-6
COC(=O)C[C@H]1C[C@H]2c3cc(NC(=O)NC4CCCC4)ccc3O[C@H]2[C@@H](CO)O1,x,x,x,x,7,-9
N#C/C(=C(/O)c1ccc2c(c1)OCO2)c1nc2cc(C(F)(F)F)ccc2s1,2,100*,i,x,-5,-6
Cc1ccc(-n2c(SCC(=O)Nc3cccc(S(=O)(=O)NC4=NCCCCC4)c3)nc3ccccc3c2=O)cc1C,0,i,i,0,-10,0
CCOC(=O)[C@]12CCCC=C1N(Cc1ccc(Cl)cc1Cl)C(=O)[C@H](CC(=O)NCc1cccc3ccccc13)C2,x,x,x,x,x,10
CC(C)CN(CC(C)C)C(=O)Cc1coc2ccc3ccccc3c12,0,25*,i,-10,-4,4
O=[N+]([O-])c1ccc(-c2cnc(SCc3ccccc3Cl)[nH]2)cc1,0,100*,i,25*,15,14
O=C(O)c1ccc(CNC(=O)C2CCN(S(=O)(=O)c3ccc4c(c3)OCCO4)CC2)cc1,x,x,x,x,-3,-4
COc1ccc(C(=O)C2CCCN(Cc3ccc4nonc4c3)C2)cc1F (stereo unspecified),1,25*,i,4,5,3
CCOc1cc2[nH]c(=S)n(Cc3ccc(C(=O)NCCN(CC)CC)cc3)c(=O)c2cc1OCC,2,i,i,x,12,-2
CNc1cncc(-c2ccc(F)cc2F)n1,x,x,x,x,x,10
O=C(Nc1cccnc1)c1ccc(Oc2ccccc2)cc1,0,25*,i,-5,2,2
Fc1ccc2nc(Nc3nc4c(F)cc(F)cc4s3)sc2c1,0,i,i,-13,-5,-11
CSc1cccc(NC(=O)c2ccc(CN3CCc4ccccc4C3)cc2)c1,0,100*,i,x,-2,-5
SMILES,GRK2 aptamer HTS,ANO1 block,TMEM16A act,TLR4 MyD88 comp,TLR9-MyD88 inh,NOD2-RIPK2 inh
Cc1ccc(S(=O)(=O)C[C@@H]2OC[C@H](C(C)C)N2S(=O)(=O)c2ccc(C)cc2)cc1,x,x,x,x,x,-10
COCCCNC(=O)C[C@@H]1C[C@@]2(C(=O)OC)CCCCC=C2N(Cc2ccco2)C1=O,x,x,x,x,x,15
Cc1ccc2nc(C)c(Cl)c(=O)n2c1,0,i,i,3,9,-2
Cc1ccc2c(c1)N(CC(=O)Nc1nccs1)C(=O)CO2,x,x,i,x,-5,0
CC(Oc1ccc(F)cc1)C(=O)Nc1ccccc1N1CCCCC1 (stereo unspecified),4,i,-21*,x,-6,-4
CCOc1ccc(-n2c(C)cc(/C=C3/C(=N)N4C(=NC3=O)SN=C4S(C)(=O)=O)c2C)cc1,1,i,-6.3*,-10,2,-6
CC(=O)CSc1nnc(-c2ccc3c(c2)OCO3)o1,9,i,-16*,10,10,-9
COc1ccc(CNC(=O)C2CC(c3ccc(OC)cc3)=NO2)cc1 (stereo unspecified),0,100*,i,14,-7,-2
Cc1cc(CNC[C@H]2O[C@@H](n3cnc4c(N)ncnc43)[C@H](O)[C@@H]2O)no1,x,x,x,x,-12,4
C=C(C)CSc1nnc2[nH]c(=O)cc(N)n12,2,i,-6.4*,7,-8,-10
COCCCn1cc(CN2CC(N3CCN(Cc4cccc(C)c4)CC3)CS2(=O)=O)nn1 (stereo unspecified),x,x,x,x,x,-3
O=c1c2c3c(sc2nc2sc(C4CC4)nn12)CCCC3,1,25*,i,11,1,-2
OCC(O)/C=N/Nc1nc(N2CCCCC2)nc(N2CCCCC2)n1 (stereo unspecified),2,i,i,3,-5,-19
CCc1ccc([C@@H]2CC=C(C(=O)O)[C@H](c3cccc(Cl)c3)N2S(=O)(=O)c2ccc(C)cc2)cc1,3,100*,i,x,1,1
Cc1cc(C)nc(NS(=O)(=O)c2ccc(NC(=O)CSc3nc(-c4ccccc4)c(C#N)c(=O)[nH]3)cc2)n1,2,i,i,-6,-8,6
Cc1[nH]c(=O)c(C(=O)/C=C/c2ccccc2F)c2c1CCCC2,1,i,i,-9,6,23*
C#CCOCCOCCOCCNc1nc(N2CCN(C(=O)CCCCCCCCCCNC(=O)[C@@H](CCSC)n3cc(CCO)nn3)CC2)nc(N2CCN(C(=O)CCCCCCCCCCNC(=O)[C@H]([C@@H](C)CC)n3cc(CCCCCN)nn3)CC2)n1,0,100*,x,x,x,x
CN(CCO)c1cc(N2CCN(C(=O)c3ccco3)CC2)c2nonc2c1[N+](=O)[O-],2,i,i,10,10,-1
Cc1ccc(C(C)C)c(OCC(=O)NCC(c2cccs2)N2CCOCC2)c1 (stereo unspecified),3,100*,i,x,7,0
O=C(Nc1ccc(F)c(Cl)c1)c1cc(C2CCCCN2C(=O)c2cccs2)on1 (stereo unspecified),x,x,x,x,x,0
O=C(NCCc1ccccc1)C(=O)NCC1CCCN1S(=O)(=O)c1ccccc1 (stereo unspecified),0,i,i,x,-3,11
